Screening results from PubChem BioAssay.
A647 fluor – qHTS Assay for Spectroscopic Profiling in A647 Spectral Region; Compound fluorescence, A647 channel (570/671 nm), Tris buffer; max dye-equivalent concentration, M; 59,000 tested, under 10 active; AID 592, 2007;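 also: values scaled relative to a standard on each plate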
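Compound fluorescence was measured in 100 mM Tris buffer, pH 8.0, after 15 min at room temperature, using 570 nm excitation and 671 nm emission filters. Signal was normalized to a per-plate Alexa 647 standard curve and expressed as dye-equivalent concentration at each compound concentration.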
Fluorescein fluor – qHTS Assay for Spectroscopic Profiling in Fluorescein Spectral Region; Compound autofluorescence, 480/540 nm, fluorescein-equivalent; hits give high values; max fluorescein-equivalent concentration, M; hit rate 0.91% among 59,000; AID 593, 2007; in the data active = max fluorescein-equivalent concentration above about 10 nM; inconclusive = between about 1.1 nM and that limit
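Autofluorescence profiling; 100 mM Tris, pH 8.0; incubation 15 min at RT; ex/em 480/540 nm; result as fluorescein-equivalent concentration.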
Texas Red fluor – qHTS Assay for Spectroscopic Profiling in Texas Red Spectral Region; Compound fluorescence, Texas Red channel, 547/618 nm; hits give high values; max dye-equivalent concentration, M; hit rate 0.06% among 59,000; AID 587, 2007; in the data active = max dye-equivalent concentration above about 10 nM; inconclusive = between about 1.1 nM and that limit
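Compound titrations in 100 mM Tris pH 8.0 were incubated 15 min at room temperature and read at 547 nm excitation / 618 nm emission. Texas Red six-point standard curve on each plate converted fluorescence to dye-equivalent concentration.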
A488 fluor – qHTS Assay for Spectroscopic Profiling in A488 Spectral Region; compound autofluorescence, A488 spectral region, dye equivalency; Compound Type: qHTS ECL - MLSMR; max dye equivalency, M; hit rate 0.1% among 59,000
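Autofluorescence read at ex 480/em 540 nm after 15 min RT in 100 mM Tris pH 8.0; compound signal normalized to A488 standard series on each plate, reported as dye-equivalent concentration at each test concentration.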
Rhodamine fluor – qHTS Assay for Spectroscopic Profiling in Rhodamine Spectral Region; Rhodamine-region fluorescence, 547/598 nm, Tris buffer; hits give high values; max dye-equivalent concentration, M; hit rate 0.05% among 59,000; AID 594, 2007; in the data active = max dye-equivalent concentration above about 11 nM; inconclusive = between about 1.1 nM and that limit
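Compound fluorescence in 100 mM Tris, pH 8.0, read after 15 min at room temperature with 547 nm excitation and 598 nm emission. Output is dye-equivalent concentration from an on-plate rhodamine standard series.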
Resorufin fluor – qHTS Assay for Spectroscopic Profiling in Resorufin Spectral Region; Compound fluorescence, resorufin region 547/598 nm, buffer; hits give high values; max dye-equivalent concentration, M; hit rate 0.04% among 59,000; AID 588, 2007
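Compounds in 100 mM Tris, pH 8.0, incubated 15 min at room temperature, then fluorescence read at 547 nm excitation/598 nm emission. Signal converted to dye-equivalent concentration via an on-plate six-point resorufin standard curve, per compound concentration.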
The depositor's hits bear a star; i = inactive; u = inconclusive; ! = a repeat was not active. Shown are actives, neighbours in structure and some others; about 0.9% of the full set was active somewhere. Unless noted, no rule for the calls is given here.

SMILES	A647 fluor	Fluorescein fluor	Texas Red fluor	A488 fluor	Rhodamine fluor	Resorufin fluor
COc1ccc2cc(C(=O)CCC(=O)O)ccc2c1	1e-09	i	i	i	i	i
N.N.N.N.N.N.N.N.N.N.N.N.N.N.O.O.[Ru].[Ru].[Ru]	4.4e-09	i	u	i	i	i
O=C1c2ccccc2-c2onc3ccc(NCCCn4ccnc4)c1c23	5.07e-08	4.57e-06M*	1.38e-07M*	2.61e-07M*	6.22e-07M*	6.55e-07M*
O=C(Nc1ccc2c(c1)OCO2)C1CCCN(c2nc3ccccc3s2)C1 (stereo unspecified)	4.61e-08	u	2.59e-08M*	i	1.22e-08M*	u
Cc1ccc(-c2c3c(=O)n(C)c(=O)n(C)c3c3nnc4ccccc4n23)cc1	9e-09	1.11e-07M*	i	u	i	i
Cc1ccc(C[C@H](Cc2nc3ccccc3[nH]2)c2nc3ccccc3[nH]2)cc1	4.2e-09	i	i	i	i	i
CN(C)c1ccc(-c2nc(NCc3cccnc3)c3ccccc3n2)cc1	4.16e-08	u	i	i	i	i
COCC(=O)N1CCC2(CC1)CN(c1cccc(-c3ccccc3)c1)C2	1.57e-08	i	i	i	i	i
O=C(O)c1ccc2c(c1C(=O)O)C(=O)OC2(c1ccc(O)cc1)c1ccc(O)cc1	4.2e-09	i	i	i	i	i
CCOC(=O)N1CCN(c2c(NCCCN(CC)Cc3ccccc3)c(=O)c2=O)CC1	6.2e-09	i	u	i	i	i
CO[C@@]12C[C@@H](COC(=O)c3cncc(Br)c3)CN(C)[C@H]1Cc1cn(C)c3cccc2c13	1e-09	2.53e-08M*!	i	i	i	i
CCOC(=O)C1CCN(c2nc3ccccc3nc2C(C#N)C(=O)OC(C)COC)CC1 (stereo unspecified)	1.5e-09	u	i	i	i	i
CC(C)N1CC2=C(OC(N)=C(C#N)C2c2cccnc2)/C(=C/c2cccnc2)C1 (stereo unspecified)	6.2e-09	u	1.28e-08M*	i	i	i
CN1C(C(=O)Nc2ccccn2)=C(O)c2ccccc2S1(=O)=O	4.2e-08	1.22e-08M*!	i	i	i	i
N=c1sc2ccccc2n1CCS (tested in a mixture with another compound)	1e-09	i	i	i	i	i
Cc1c(C2Nc3ccccc3NC3=C2C(=O)CC(C)(C)C3)cnn1C (stereo unspecified)	6.8e-09	1.11e-08M*!	i	i	i	i
O=C1O[C@H](CN2CCOCC2)CN1/N=C\c1ccc([N+](=O)[O-])o1	1.1e-09	u	i	i	i	i
FC(F)(F)c1nc2ncc(Cl)cc2[nH]1	3.6e-09	i	i	i	i	i
O=C(O)c1cc(N=Cc2ccccc2O)cc(C(=O)O)c1	2.82e-08	u	i	i	i	i
N[C@H]1[C@@H](C(=O)O)[C@H]2C=C[C@H]1C2	4.43e-08	u	i	i	i	i
COc1c2ccoc2cc2oc(=O)ccc12	4e-09	i	i	i	i	i
CCCCCCNC(=O)C(C#N)c1nc2ccccc2nc1N1CCCC1 (stereo unspecified)	1e-09	8.01e-07M*	i	4.11e-08M*	i	i
COc1ccc(CSc2nnc(C)n2N)cc1	2.46e-08	2.3e-08M*	i	i	i	i
COc1cccc(Nc2ncc3nc(-c4cn(C)c5ccccc45)c(=O)n(C[C@H]4CCCO4)c3n2)c1	1e-09	1.56e-08M*	i	i	i	i
CC1=C(\C=C/C(C)=C/C=C\C(C)=C\C(=O)Nc2ccc(O)cc2)C(C)(C)CCC1	8.9e-09	u	i	i	i	i
SMILES	A647 fluor	Fluorescein fluor	Texas Red fluor	A488 fluor	Rhodamine fluor	Resorufin fluor
CCOc1ccccc1-n1c(SCC(N)=O)nnc1-c1cccnc1	5e-09	i	i	i	i	i
Cc1ccnn2c(-c3ccccc3)c3c(=O)n(C)c(=O)n(C)c3c12	9.5e-09	1.18e-08M*	i	i	i	i
COc1ccccc1CN1CC[C@@]2(CCCN(C(=O)c3ccncc3)C2)C1	3.9e-09	i	i	i	i	i
O=C(O)[C@H]([C@H]1NCCS1)N1C(=O)c2ccccc2C1=O	1.02e-08	i	i	i	i	i
CCCCN(CCCC)c1nc2ccccc2nc1C(C#N)C(=O)NCCCOC (stereo unspecified)	1.62e-08	5.73e-08M*	i	u	i	i
O=c1c(-c2ccccc2)n[nH]c2ccccc12	1e-09	i	i	i	i	i
CN(C)c1ncc2nc(-c3ccc(F)cc3)c(=O)n(C)c2n1	2.52e-08	i	i	i	i	i
CCc1cc2c(=O)c(-c3nc4ccccc4[nH]3)coc2cc1OC(=O)N1CCOCC1	1e-09	1.08e-08M*	i	i	i	i
C=C1CC[C@H]2C(C)(C)[C@H](O)CC[C@]2(C)[C@@H]1COc1ccc2ccc(=O)oc2c1	2.6e-09	i	i	i	i	i
Cc1ccc(/C=c2\sc3nc(-c4ccco4)nn3c2=O)o1	1.85e-08	1.5e-08M*	i	i	i	i
Cn1c2ccccc2c(=O)n2c(=O)c3ccccc3cc12	3.6e-09	3.94e-08M*	i	u	i	i
CCOC(=O)SC1=N/C(=C\c2ccc(N(C)C)cc2)C(=O)S1	1e-09	1.01e-08M*	i	i	i	i
c1ccc(N2CCN(c3nc4ccccc4n4nnnc34)CC2)cc1	3.67e-08	1.85e-08M*	i	i	i	i
CCc1cc2c(=O)c(-c3ccc4c(c3)OCCO4)coc2cc1OC(=O)c1ccco1	1e-09	i	i	i	i	i
CC(C)(C)c1c2c(c(C(C)(C)C)c3c1OCN(Cc1ccccc1)C3)OCN(Cc1ccccc1)C2	2.03e-08	i	i	i	i	i
N[C@@H](Cc1[nH]nc2ccccc12)C(=O)O	2.3e-09	1.14e-08M*	i	i	i	i
CCn1c(CSc2nnc3ccccn23)nc2cc(C(=O)O)ccc21	6.6e-08	1.35e-08M*	1.14e-07M*	i	7.1e-08M*	4.74e-08M*
CCOC(=O)CSc1nnc(N)s1	2.3e-09	u	u	i	i	i
CCOC(=O)N1CCN(c2cc(NCCC(=O)O)c3c4c(onc24)-c2ccccc2C3=O)CC1	3.62e-08	7.99e-08M*	u	u	u	i
CC(C)C[C@H](NC(=O)[C@@H](O)[C@@H](N)Cc1ccccc1)C(=O)O	4.6e-08	u	i	i	i	i
